Test results: the supplement of paper PMC4894684
Counter-ions that a name gives are not always drawn. ± gives the standard deviation of the averaged measurements.

System: Toxoplasma gondii RH (in HFF)
Assay: parasite growth relative to the screen mean (all compounds = 100%); higher = less inhibition of parasite growth
Settings: 5 µM; 72 h; oxygen 21 %
In short: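 Values give growth relative to the screen mean. The screen mean (all compounds) is set at 100%, and two screens were averaged. Compounds at 5 µM final were placed on confluent human foreskin fibroblasts, which were infected within 2 h with RH β-Gal–GFP Toxoplasma (MOI 1:5) and kept 72 h at 21% O2 before a CPRG β-Gal readout against in-plate standard curves.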

Structure (SMILES) | parasite growth [%]
CCC(=O)O[C@]1(C(=O)SCF)[C@H](C)C[C@H]2[C@@H]3C[C@H](F)C4=CC(=O)C=C[C@]4(C)[C@@]3(F)[C@@H](O)C[C@@]21C [Fluticasone propionate] | 59.2 ± 34
O=C1CC2(CCCC2)CC(=O)N1CCCCN1CCN(c2ncccn2)CC1 [Buspirone hydrochloride] | 171 ± 21
C[C@H](NC[C@H](O)CP(=O)(O)CC1CCCCC1)c1ccc(Cl)c(Cl)c1 | 129 ± 36
NC(=O)c1cccc(N)c1 [3-Aminobenzamide] | 129 ± 30
Clc1cccc2c1CN(C1=NCCN1)C2 | 92.2 ± 25
CC(=O)N1CCN(c2ccc(OCC3COC(Cn4ccnc4)(c4ccc(Cl)cc4Cl)O3)cc2)CC1 (stereo not drawn) [Ketoconazole] | 186 ± 29
C1COC(NC(C2CC2)C2CC2)=N1 [Rilmenidine hemifumarate] | 125 ± 13
COc1ccc(CN(CCN(C)C)c2ccccn2)cc1 [Mepyramine maleate] | 115 ± 5.5
O=C1C(Cl)=C(NCCN2CCOCC2)C(=O)c2ncccc21 | 25.7 ± 24
FC(F)(F)c1cccc(-c2noc(-c3cc(-c4ccccc4)c(C(F)(F)F)s3)n2)c1 | 109 ± 44
CNC(=O)[C@@H](Cc1ccccc1)N(C)C(=O)[C@@H](Cc1ccc2ccccc2c1)N(C)C(=O)/C=C/CC(C)(C)N [Tabimorelin] | 135 ± 20
O=C(CCCN1CCC(O)(c2ccc(Cl)cc2)CC1)c1ccc(F)cc1 [Haloperidol hydrochloride] | 134 ± 39
CS(=O)(=O)Nc1ccc([N+](=O)[O-])cc1Oc1ccccc1 [Nimesulide] | 98.5 ± 4.5
CC(O)(C(=O)Nc1ccc(S(=O)(=O)c2ccccc2)cc1)C(F)(F)F (stereo not drawn) | 59.3 ± 19
O=C(/C=C/c1ccccc1)NC(NC(=S)Nc1cccc2cccnc12)C(Cl)(Cl)Cl (stereo not drawn) [Salubrinal] | 86.2 ± 17
C[N+]1(C)CCC(OC(=O)C(c2ccccc2)c2ccccc2)CC1 | 86.5 ± 39
CN1CCC(=C2c3ccccc3CC(=O)c3sccc32)CC1 [Ketotifen fumarate] | 54.3 ± 14
CCCn1c(=O)c2[nH]c(-c3ccccc3)nc2n(CCC)c1=O [1,3-Dipropyl-8-phenylxanthine] | 47 ± 7.9
Cn1cc(C2=C(c3ccc(Cl)cc3Cl)C(=O)NC2=O)c2ccccc21 | 136 ± 4.2

Structure (SMILES) | parasite growth [%]
N=C(N)S/C=C\C(=O)O [ZAPA sulphate] | 106 ± 28
S=C(S)N1CCCC1 [Pyrrolidinedithiocarbamate ammonium] | < 0
O=C(NCCCN1CCCCCC1)C(c1ccccc1)C1CCCCC1 (stereo not drawn) | 83 ± 2.4
CC(NC(=O)c1ccccc1/N=C/c1c(O)ccc2ccccc12)c1ccccc1 (stereo not drawn) [Sirtinol] | 97.5 ± 34
CCO/C(O)=C1\C(C)=NC(c2ccccc2)=C(C(=O)OCc2ccc([N+](=O)[O-])cc2)C1C#Cc1ccccc1 (stereo not drawn) | 67.4 ± 16
Cc1scc2c1N(C(=O)CN1CCN(C)CC1)c1ccccc1NC2=O [Telenzepine dihydrochloride] | 133 ± 26
CC1=C(C(=O)OCCN(Cc2ccccc2)c2ccccc2)C(c2cccc([N+](=O)[O-])c2)C(P2(=O)OCC(C)(C)CO2)=C(C)N1 (stereo not drawn) [Efonidipine hydrochloride monoethanolate] | 58 ± 3.9
CCCCc1nc2ccn(Cc3cccs3)c(=O)c2n1Cc1ccc(-c2ccccc2-c2nn[nH]n2)cc1 | 104 ± 12
Cc1cccc(C)c1OCC(C)N (stereo not drawn) [Mexiletine hydrochloride] | 141.59 ± 0.025
CCCN(C/C=C/I)C1CCc2cccc(O)c2C1 (stereo not drawn) [8-Hydroxy-PIPAT oxalate] | 190 ± 23
CC1(C)C(=O)NC2=C1C(=O)C(=O)c1ccccc12 | < 0
COc1cccc(-c2cc(=O)c3ccccc3o2)c1N | 93.9 ± 37
COc1ccc(Nc2ncnc3ccc(OC)cc23)cc1 [MPMQ hydrochloride] | 146 ± 14
CCc1cc(-c2n[nH]c(C)c2-c2ccc3c(c2)OCCO3)c(O)cc1O | 215 ± 12
CCOc1cc(C(=O)Nc2ccc(Cl)c(-c3nc4ccccc4[nH]3)c2)cc(OCC)c1OCC | 23.3 ± 3.9
CC(C)N1Cc2cc(S(C)(=O)=O)ccc2N(CCN2CC=C(c3c[nH]c4cc(F)ccc34)CC2)S1(=O)=O | 181 ± 36
CCc1cc(Cl)c(OC)c(C(=O)NC[C@@H]2CCCN2CC)c1O [Eticlopride hydrochloride] | 106 ± 11
CC#CCOC(=O)C1=CCCN(C)C1 [Arecaidine but-2-ynyl ester tosylate] | 144 ± 12
O=[N+]([O-])c1cccc2cn[nH]c12 [7-Nitroindazole] | 124.7 ± 0.72
